Hit rate of the full screen: of about 300,000 compounds, about 37,000 (12%) were called active. The entries come from a sample that favours actives as a whole. A number with no mark means an inactive call. Cut-off read from the data, not from the text of the source: active = max response mostly above about 13% (no sharp cut-off); inactive = mostly below about 14%.

A short description of this experiment: Cycloheximide Counterscreen for Small Molecule Inhibitors of Shiga Toxin. Note: read at 38.3 µM for the half of the compounds with a filed dose; 0% is about no effect. The note with it: cell reporter, cycloheximide protein synthesis inhibition counterscreen; stronger effect = higher value.
As to `COc1ccccc1N1CCN(/N=C/c2ccc(O)cc2O)CC1`, the max response was 20% (active).
The value for `COC(=O)C1(C)NC(c2ccc(F)cc2)C2C(=O)N(c3ccccc3)C(=O)C21` (stereo unspecified) was -1.89%; that for `CC1CCC2(CC1)NC(=O)N(Cc1nnc(-c3cccs3)o1)C2=O` (stereo unspecified) was 7.72%.
The value for `CCc1nnc(NC(=O)C2CC(=O)N(c3ccc4c(c3)OCCO4)C2)s1` (stereo unspecified) was 6.49%.
The figure for `COc1cccc(C2SCC(=O)N2c2cccc(C)c2)c1OC` (stereo unspecified) is -0.463%; for `O=C(O)CCn1c(O)c(C=C2N=c3ccccc3=N2)sc1=S` it is -1.81%; for `COc1ccc(C/C(C)=N/NC(=O)c2cc(C)oc2C)cc1` it is 26.5% (active).
As for `O=[N+]([O-])c1ccc(Oc2ccc(F)cc2Br)c2ccncc12`, the max response is -2.77%.
The value for `CCCC(=O)N(CCN1CCOCC1)c1nc2ccc(OCC)cc2s1` was 16.6%.
The value for `COc1ccccc1CNC(=O)c1cc(=O)c2ccccc2o1` was 28.7%.
As to `COc1ccccc1N1CCN(C(=O)c2cc(=O)c3cc(C)ccc3o2)CC1`, the max response is -2.83%.
For `Cc1ccc(CNC(=O)CCN2C(=O)[C@@H]3Cc4ccccc4CN3C2=O)cc1`, the max response is 4.73%.
The figure for `COc1ccc(NC(=O)CN2C(=O)CSC2=O)cc1` is -1.12%.
The value for `CC1=C(C)CC(C(=O)NNC(=O)c2csc3c2CCC(C(C)(C)C)C3)C(C(=O)O)C1` (stereo unspecified) was -0.879%.
The figure for `O=C(CCS(=O)(=O)c1ccc2c(c1)NC(=O)CS2)NCc1ccccc1Cl` is -3.16%.
In the case of `COc1ccc(OC)c(NC(=O)Cc2cccs2)c1`, the max response was 5.9%.
The value for `O=C(CNC(=O)C1COc2ccccc2O1)N/N=C/c1cc(Br)c(O)c(Br)c1` (stereo unspecified) was -2.17%.
The value for `COc1ccc(/C(N)=N/OC(=O)Oc2ccccc2)cc1` was -4.11%.
The value for `NS(=O)(=O)c1ccc(NC(=O)COC(=O)c2ccc(Cl)nc2)cc1` was -4.06%.
Consider `Cc1ccccc1CSCC(=O)NC(=O)NC(C)(C)C`, for which the max response is 9.92%.
The value for `Fc1cccc(Cl)c1COc1ccc(-c2nnco2)cc1` was 24.9%.
The figure for `O=c1/c(=C/c2ccc(CNS(=O)(=O)c3ccccc3)o2)sc2n1CCN=2` is -4.34%.
The value for `O=C(CSc1cccc[n+]1[O-])c1ccc(Cl)cc1` was 16.8% (active); that for `CCCn1c(=O)c(C(=O)Nc2cc(C)ccn2)c(O)c2ccccc21` was 9.34% (active).
Turning to `O=C(/C=C/c1cnc2ccccc2n1)NC1CCCCCC1`, the max response is 49.7% (active).
The value for `CCc1ccc(S(=O)(=O)N/N=C\c2ccc([N+](=O)[O-])o2)cc1` was 5.73%.

These data come from PubChem BioAssay AID2314 (National Center for Advancing Translational Sciences (NCATS), 2010).
